# BoNT-F LC inh: inhibitors of Botulinum neurotoxin F light chain protease | AID 588497 | Multiplex microsphere protease cleavage assay, flow cytometry | inhibition, % at 10 µM | 360,000 tested, 0.22% active; in the data active means inhibition above about 35%, passing the limit was not always enough; inconclusive means no clear call, values can overlap the other calls
# Bead autofluor: flagged as autofluorescent in microsphere protease counterscreen. compound autofluorescence counterscreen, microsphere flow cytometry; active compounds read high. fluorescence intensity (test concentration not listed). 360,000 tested, 3.1% active; in the data active means fluorescence intensity above about 16000; inconclusive means no clear call, values can overlap the other calls
# BoNT A protease: BoNT A light chain protease inhibition; 360,000 tested, 0.17% active; inhibition, % at 10 µM; AID 588499; multiplex microsphere protease substrate cleavage, flow cytometry
# Anthrax LF prot: blocks Bacillus anthracis lethal factor protease; P15917; multiplex microsphere protease cleavage assay, LF; inhibition, % at 10 µM; 360,000 tested, 0.12% active; AID 588501
# Target sequence (P15917 whole entry, looked up): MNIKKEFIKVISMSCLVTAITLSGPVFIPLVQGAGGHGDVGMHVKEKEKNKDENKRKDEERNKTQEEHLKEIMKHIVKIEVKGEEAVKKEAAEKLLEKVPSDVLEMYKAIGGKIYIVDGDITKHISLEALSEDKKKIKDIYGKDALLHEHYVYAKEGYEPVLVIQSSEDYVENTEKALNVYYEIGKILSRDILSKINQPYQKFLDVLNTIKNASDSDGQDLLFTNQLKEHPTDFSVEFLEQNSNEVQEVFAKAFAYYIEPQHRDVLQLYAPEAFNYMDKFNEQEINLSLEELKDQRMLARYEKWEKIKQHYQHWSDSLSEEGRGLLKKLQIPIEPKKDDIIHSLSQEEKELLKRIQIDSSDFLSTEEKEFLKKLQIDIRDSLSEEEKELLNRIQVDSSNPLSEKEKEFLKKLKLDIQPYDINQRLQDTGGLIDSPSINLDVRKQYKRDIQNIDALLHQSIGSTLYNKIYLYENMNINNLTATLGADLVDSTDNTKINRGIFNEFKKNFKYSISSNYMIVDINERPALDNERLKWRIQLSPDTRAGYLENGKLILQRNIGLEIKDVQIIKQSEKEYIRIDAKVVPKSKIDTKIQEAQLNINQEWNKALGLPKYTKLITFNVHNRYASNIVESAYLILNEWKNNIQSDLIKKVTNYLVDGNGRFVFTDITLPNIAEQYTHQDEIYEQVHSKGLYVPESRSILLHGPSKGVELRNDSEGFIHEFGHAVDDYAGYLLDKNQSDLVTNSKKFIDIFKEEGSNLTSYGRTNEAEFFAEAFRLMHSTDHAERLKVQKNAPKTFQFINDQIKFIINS
# A number is an active result; - = inactive; ? = inconclusive; ! = a repeat was not active. Compounds with a hit are over-represented: about 3.5% of the library has one in this group of screens. Unless noted, no stated cut-off is given here; in the data, active means inhibition above about 30%; inconclusive means no clear call, values can overlap the other calls; inactive means below that.
SMILES,BoNT-F LC inh,Bead autofluor,BoNT A protease,Anthrax LF prot
O=C(NNC(=O)c1ccncc1)Nc1ccc(N=Nc2ccccc2)cc1,-,-,-,-
CC1CN(S(=O)(=O)c2cccc(C(=O)Nc3ccc(N4CCCCC4)cc3)c2)CC(C)O1 (stereo not given),-,-,-,-
O=C(c1ccco1)N1CCN(c2ncnc3c2nnn3Cc2ccccc2Cl)CC1,-,-,-,-
CO/N=C/c1ccc(N2CCN(C(=O)c3ccc(C)cc3)CC2)c([N+](=O)[O-])c1,-,24171,-,-
CCC(C)Sc1ccc(-c2nc3cc(C)ccn3c2NC2CCCCC2)cc1 (stereo not given),-,20914!,-,-
CC(C)C(NC=C1C(=O)OC(C)(C)OC1=O)C(=O)O (stereo not given),-,16608,?,-
CCOc1ccc2cc(C#N)c(SCC(=O)N3CCC(C)CC3)nc2c1,-,23801,-,-
CCN(CCNC(=O)C1CCCN(Cc2nc(-c3ccc(OC)cc3)oc2C)C1)c1ccccc1 (stereo not given),-,21170,-,-
CCNC(=O)NC(=O)C(C)OC(=O)c1oc2ccc(OC)cc2c1C (stereo not given),-,21371,-,-
CCN1C(=O)[C@H]2[C@@H](c3ccc(-c4ccccc4)cc3)N3CCCC[C@@]3(C(=O)OC)[C@H]2C1=O,-,-,-,-
CC1Cc2ccccc2N1C(=O)CSc1nnc(-c2ccc(S(=O)(=O)N3CCCC3)cc2)o1 (stereo not given),-,20428,?,-
COc1cnc(-c2ccccn2)nc1Sc1cccc(Cl)c1,-,17458,-,-
COc1cccc(C(=O)NCC(c2ccco2)N2CCOCC2)c1 (stereo not given),-,-,-,-
CN(C)c1ccc(/C=C/c2cc[n+](C)cc2)cc1,-,16151,-,-
O=S(=O)(c1cccc(Cl)c1)N1CCCC1,-,24145,-,-
O=C(C1CCC(=O)N(C2CCCC2)C1)N1CCN(Cc2cccc(Cl)c2)CC1 (stereo not given),-,-,-,-
Cn1cnc(S(=O)(=O)N2CCN(C(c3ccccc3)c3ccccc3)CC2)c1,-,-,-,-
CC1CCC(C(C)C)C(OC(=O)COC(=O)c2ccc(N)cc2)C1 (stereo not given),-,-,-,-
CC(C)N1CCc2c(sc(N)c2C#N)C1,-,19341,-,-
COCn1c(-c2cccc(Br)c2)nc2ccccc21,-,19656,?,-
COc1ccc(OC)c(NC(=O)c2sc3nc(Cc4ccccc4)cc(C(F)(F)F)c3c2N)c1,-,20176,-,-
CC1(C)NC(=O)N(CCCCOc2ccc(Br)cc2Cl)C1=O,-,?,-,-
COc1ccc(C2CC(c3ccc([N+](=O)[O-])cc3)=NN2C(=O)c2ccccc2)cc1OC (stereo not given),-,-,-,-
Cn1c(SCC(=O)OC2CCCCC2)nnc1-c1ccc2c(c1)OCO2,-,21547,-,-
COc1ccc(OCC(=O)OCCN2C(=O)c3ccccc3C2=O)cc1,-,20429,-,-
SMILES,BoNT-F LC inh,Bead autofluor,BoNT A protease,Anthrax LF prot
CCOC(=O)N1CCN(C(=O)c2ccc3c(=O)n(Cc4ccc(Cl)cc4)c(=S)[nH]c3c2)CC1,-,19158,-,-
CCCOc1ccc(C2C(=O)N(C3CCCCCC3)CC(=O)N2Cc2ccco2)cc1OC (stereo not given),-,22488,-,-
CCCC(=O)N1CCC1(C)C(=O)Nc1ccc(-n2cccc2)cc1 (stereo not given),-,-,-,-
C/C(=N\NS(=O)(=O)c1c(C)cc(C)cc1C)c1ccncc1,-,-,-,-
CCC(=O)c1cn(Cc2ccccc2C#N)c2ccccc12,-,23775,-,-
CCOC(=O)c1nn(-c2ccc(C)cc2)c(=O)cc1OCC(=O)Nc1cccc(C)c1,42.7,-,-,-
COCCCn1cc(CN2CC(N3CCSCC3)CS2(=O)=O)nn1 (stereo not given),-,-,-,-
CCOC(=O)c1c(-c2ccccc2)oc2ccc(OCC)cc12,-,-,-,-
CC(=O)Nc1ccc(S(=O)(=O)NCc2ccc(C)cc2)cc1,-,-,-,-
CC(NC(=O)COc1ccc(S(=O)(=O)N2CCOCC2)cc1)c1ccccc1 (stereo not given),-,-,-,-
Cc1cccc(C(=O)Nc2cccc(C(=O)N/N=C/c3cccc(C)n3)c2)c1,-,-,-,-
CC(C)Cn1c(N)c(C(=O)COC(=O)c2cccn2C)c(=O)n(C)c1=O,-,-,-,-
COc1ccc(OC)c(NC(=O)c2ccc(S(=O)(=O)N3CCN(C)CC3)cc2)c1,-,22427,-,-
CC(C)(C)n1nnnc1CN(Cc1ccco1)Cc1cc2cc3c(cc2[nH]c1=O)OCO3,-,-,-,-
CC(C)[C@H](N)c1nnc(SCc2ccc(Cl)cc2)o1,-,25032,-,-
O=C(c1ccco1)C12CN3CN(CN(C3)C1)C2,-,21201,-,-
CCC(=NCc1ccco1)c1c(O)n(C)c(=O)n(C)c1=O,-,-,-,-
CCn1c(CCNC(=O)c2cccs2)nnc1SCC(=O)NC1CCCCC1,-,21522,?,-
O=c1ncn(-c2cccc(F)c2)c2ncccc12,-,19821,?,-
O=C(Nc1cccc(NC(=O)C2C3CC4OC(=O)C2C4C3)c1)c1ccccc1 (stereo not given),-,-,-,-
CN(C(=O)c1cccc(NC(=O)Cc2cccc([N+](=O)[O-])c2)c1)C1CC1,-,-,-,-
C/C(=N\O)C(=O)OC1CC(C)CCC1C(C)C (stereo not given),-,24312,-,-
COc1cc2c(cc1[N+](=O)[O-])-c1ccc([N+](=O)[O-])cc1C2=NO,-,-,-,-
Cn1nnnc1SCc1ccc(C(=O)Nc2nccs2)cc1,-,24214,-,-
FC(F)(F)c1ccc2c(c1)[nH]c(=S)n2C1CC1,-,-,-,-
SMILES,BoNT-F LC inh,Bead autofluor,BoNT A protease,Anthrax LF prot
O=C(Nc1nc(-c2ccccc2)cs1)c1cccc([N+](=O)[O-])c1,-,20697,-,-
COc1cccc(C(=O)Nc2cc([N+](=O)[O-])ccc2N2CCN(C)CC2)c1,-,24311,-,-
O=C(NNC(=O)C1CCCO1)c1ccc([N+](=O)[O-])cc1 (stereo not given),-,-,-,-
CCCCCCC1CCC(c2nc(-c3ccncc3)no2)CC1 (stereo not given),-,-,-,-
O=C(CSc1nc2cc(Cl)ccc2s1)c1cc2ccccc2o1,-,19577,-,-
CCC(C)[C@H](NC(=O)Nc1ccc2c(c1)OCCO2)C(=O)O (stereo not given in full),-,-,-,-
CCc1ccc(N2C(=O)Cc3c2nc(N)c(C#N)c3N)cc1,-,21928,?,-
COc1ccccc1C(=O)COC(=O)/C(=C/c1ccccc1)NC(C)=O,-,-,-,-
COc1ccc(N2CCN(C(=O)CCCOc3cc(=O)n(C)c4ccccc34)CC2)cc1,-,23028,-,-
C/C(CC(=O)Nc1cccc2c1CCCC2)=N\NC(=O)c1ccccc1N,-,24027,?,-
O=C(CN1CCOCC1)NCc1ccccc1,-,-,-,-
CCOC(=O)N1CCC(NC(=O)CSc2cc(=O)n(CC)c3ccccc23)CC1,-,21138,-,-
Cc1cc(C)c(C#N)c(SCC(=O)NC(C)(C)C)n1,-,-,-,-
CCCSc1nnc(C(C)C)n1N,-,22250,?,-
CCOc1ccc(/C(O)=C2/C(=O)C(=O)N(CCOCCO)C2c2ccccn2)cc1 (stereo not given),-,22618,-,-

# High-throughput results deposited in PubChem BioAssay by NMMLSC.
